Only some compounds are listed: those with a hit (about 9.5% of all), similar ones and a draw of the others.
RE007 growth inh = less growth of the S. pombe RE007 Vpr strain; 360,000 compounds, 0.21% hits; Potency, µM (titrated, usually from 92.2 µM), actives largely listed as inhibitors; S. pombe RE007 Vpr strain, BacTiter-Glo ATP luminescence, 24 h; AID 651644; active = well fitted falling curve with a large enough effect; inconclusive = small, poorly fitted or top-dose-only effect; inactive = no such curve, though single readings can be large or run the other way; also: nearly all actives have a fitted effect of over 50% in size
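Fission yeast strain RE007, carrying one chromosomally integrated HIV-1 vpr copy, was seeded at OD 0.01 in PMG+AL medium with 23 nL pinned compound. After 24 h at 30 °C and 99% humidity, viability was read by BacTiter-Glo luminescence.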
Pf growth 96h = P. falciparum growth inhibition at 96 hours. Potency, µM (titrated, usually from 28.7 µM), hits mostly inhibitors. P. falciparum luciferase reporter growth, 96 h. 320,000 compounds, 6.9% hits; active = well fitted inhibition curve with a large enough effect; inconclusive = small, poorly fitted or top-dose-only effect, or another doubt; inactive = no such curve, though single readings can be large or run the other way
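Cell-based qHTS: luciferase-tagged P. falciparum in erythrocytes (2% hematocrit, 0.05% parasitemia final) incubated with compounds for 96 hours, 37 C, 5% CO2; luciferase detection reagent then added and luminescence measured.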
NS1 function inh = blocks influenza NS1 protein function. Potency, µM (doses to about 46.1 µM). 270,000 compounds, 0.4% hits. AID 2326; also: actives are rising curves; nearly all actives have a fitted effect of over 50% in size
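Compounds were scored for reversing the slow growth caused by influenza A NS1 in S. cerevisiae, measured by optical density at 600 nm. Assay medium contained 2% galactose at pH 6.0; NS1-free yeast of the same strain were the positive control.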
Pf growth 48h = P. falciparum growth inhibition at 48 hours (one generation). P. falciparum luciferase growth in erythrocytes, 48 h. Potency, µM (top dose mostly 28.7 µM), hits mostly inhibitors. 310,000 compounds, 5.9% hits; active = well fitted inhibition curve with a large enough effect; inconclusive = small, poorly fitted or top-dose-only effect, or another doubt; inactive = no such curve, though single readings can be large or run the other way
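Luciferase-expressing parasites in RBCs, 2% Hct / 0.1% parasitemia final; RPMI 1640 + 0.5% Albumax; 37 C, 5% CO2, one generation; luminescence read-out, lower signal = inhibition.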
SARS PLpro yeast = inhibitors of SARS-CoV papain-like protease in yeast; S. cerevisiae expressing SARS-CoV PLpro, growth rescue; Potency, µM (doses to about 32.9 µM), actives largely listed as activators; 330,000 compounds, 0.19% hits; AID 485353; also: nearly all actives have a fitted effect of over 55% in size
Numbers stand for hits; 0 = inactive; ? = inconclusive; - = no result shown; [ ] = another dose, or the depositor's remark. Unless noted, calls follow the shape of the full dose curve.

SMILES | RE007 growth inh | Pf growth 96h | NS1 function inh | Pf growth 48h | SARS PLpro yeast
C#CCOCCOCCOCCNc1nc(N2CCN(C(=O)[C@H](CCC(=O)O)n3cc([C@@H](N)CCCCN)nn3)CC2)nc(N2CCN(C(=O)[C@H](CCCCN)n3cc([C@@H](N)CC(N)=O)nn3)CC2)n1 | 0 | - | - | - | 0
COc1ccc(NC(=O)N(C)C[C@H]2Oc3ccc(NC(=O)CCN4CCOCC4)cc3C(=O)N([C@H](C)CO)C[C@@H]2C)cc1 | 0 | - | - | - | 0
O=C(COC(=O)c1c[nH]c2ccccc12)NC1CCCCC1 | 0 | 0 | - | 0 | 0
COc1cc2cc3c(N)c(C(=O)NCc4ccco4)sc3nc2cc1OC | 0 | 0 | 0 | ? | 0
Cc1c(Cl)cccc1NC(=O)[C@@H](NC(=O)c1ccccc1Cl)C(C)C | 0 | ? | 0 | 0 | 0
Cc1ccc(NC(=O)C(c2ccccc2)N2CCN(C(=O)c3ccco3)CC2)cc1Cl (stereo unspecified) | 0 | ? | - | 10.4µM | 0
COc1ccc(C(=O)C2CCCN(C(=O)c3csc(SC)n3)C2)cc1F (stereo unspecified) | 0 | - | - | - | -
COc1cc(NC(=O)c2ccc(NS(=O)(=O)c3c(C)noc3C)cc2)cc(OC)c1 | 0 | 0.33µM | 0 | ? | 0
Cc1cc(Cl)ccc1OCC(=O)Nc1ccccc1C(=O)N1CCOCC1 | 0 | 0 | 0 | 0 | 0
C(=NNc1ccc2ccccc2n1)c1ccccn1 | 28µM | - | - | - | -
CCCn1c(=O)c2[nH]c(-c3ccc(OCC(=O)Nc4ccc(C#N)cc4)cc3)nc2n(CCC)c1=O | 0[18.4 µM] | 0 | 0 | 0 | -
CCOc1ccc(NC(=O)CC2C(=O)N(c3ccc(OC)c(Cl)c3)C(=S)N2C2CC2)cc1 (stereo unspecified) | 0 | ? | 0 | ? | 0
CCc1ccc(NC(=O)c2noc3c2CCC3)cc1 | ? | ? | 0 | - | 0
COc1ccc(CNC(=O)COC(=O)CO/N=C(\C)c2ccc3c(c2)OCO3)cc1 | 0 | 0 | - | 0 | -
O=C1N/C(=N\N=C\c2cccs2)SC1Cc1cccc(Cl)c1 (stereo unspecified) | 0 | 0 | ? | 13µM | 0
O=C(N/N=C/c1cccnc1)c1cc(-c2ccc(Br)cc2)nc2ccccc12 | 0 | 0 | 0 | 0 | 0
C#CCOCCOCCOCCNc1nc(N2CCOCC2)nc(N2CCN(C(=O)CCCCCCCCCCNC(=O)[C@@H](CCSC)n3cc(CCO)nn3)CC2)n1 | 0 | ? | - | 0.657µM | 0
COc1cccc(CN(Cc2ccco2)S(=O)(=O)c2ccc(S(=O)(=O)NCc3ccccc3)cc2)c1OC | 0 | 0 | 0 | 13µM | 0
O=C(N/C(=C\c1ccco1)C(=O)N1CCOCC1)c1ccc([N+](=O)[O-])cc1 | 0 | 4.7µM | 0 | 0 | 0
COc1cccc(OC)c1C(=O)OCC(=O)N(c1ccccc1)C1CCCCC1 | 0 | ? | - | ? | 0
COC(=O)CC1C(=O)NCCN1C(=O)CSc1nnc(Nc2ccc(OC)cc2)s1 (stereo unspecified) | 0 | - | 0 | ? | 0
CC(C)N1C/C(=C/c2cccnc2)C(=O)/C(=C/c2cccnc2)C1 | 0 | 0 | 0 | 13µM | 0
CC1(C)Cc2ccccc2C(/C(=N\Nc2cccc(Cl)c2)C(N)=O)=N1 | 0 | 0 | 0 | 5.9µM | 0
Cc1ccc(NC(=O)CCNCc2ccco2)cc1S(=O)(=O)N(C)C | 0 | 0 | - | 0 | 0
CCOC(=O)N1CCN(c2nc(N(c3ccccc3)c3ccccc3)nc(-n3ccnc3)n2)CC1 | - | ? | 0 | ? | 0
SMILES | RE007 growth inh | Pf growth 96h | NS1 function inh | Pf growth 48h | SARS PLpro yeast
COc1ccc(CCN(C)Cc2ccc(OCc3ccccc3)c(OC)c2)cc1OC | 0 | ? | 0 | ? | 0
COc1cc(/C=C(/C#N)c2nc3ccccc3[nH]2)ccc1OCC(=O)Nc1ccccc1C(C)C | 0 | 9.28µM | 0 | ? | 0
CCN(Cc1nc2ccccc2c(=O)[nH]1)C(=O)c1cc(C2CC2)nn1-c1ccccc1 | 0 | 9.3µM | - | ? | 0
COCCn1c(C)cc(C2=NNC(=Nc3ccc(OC)cc3)SC2)c1C | 0 | 3.7µM | ? | 13.1µM | 0
CCCCC(c1nnnn1C1CCCC1)N1CCN(C(=O)c2ccco2)CC1 (stereo unspecified) | 0 | - | 0 | 2.08µM | 0
CCNC(=S)Nc1cc(C(=O)N2CCCC2)ccc1N1CCCC1 | 0 | 0 | - | 0 | 0
CCOC(=O)CC(S(=O)(=O)c1ccccc1)S(=O)(=O)c1ccccc1 | 2µM | - | - | - | -
C=CCN(C(=O)C1CC(=O)N(C2CCCC2)C1)c1nc(-c2ccc(S(C)(=O)=O)cc2)cs1 (stereo unspecified) | 0 | 0 | - | ? | 0
COc1ccc(N2CCN(CCNC(=O)Nc3ccc(Cl)cc3)CC2)cc1 | 0 | ? | 0 | - | 0
C=CCOc1nc(-c2ccncc2)nc2ccccc12 | 0 | 0 | 0 | 7.4µM | 0
O=S(=O)(c1c(F)cccc1F)N1CCCC2CCCCC21 (stereo unspecified) | 0 | 0 | - | ? | 0
CC1(C(=O)NCC2CCCCC2)CCN1CCc1ccccc1 (stereo unspecified) | 0 | - | - | - | -
COc1ccccc1N(C)S(=O)(=O)c1ccc(C(=O)NCC(c2ccco2)N2CCCCC2)cc1 (stereo unspecified) | 0 | - | - | - | -
Oc1c(C(Nc2nc3ccccc3s2)c2ccco2)ccc2cccnc12 (stereo unspecified) | ? | ? | 0 | 0.1µM | 0
Cc1ccc(N=Cc2c(C)[nH]n(-c3nc4ccccc4[nH]3)c2=O)cc1 | 3.16µM | 0 | 0 | 0 | 0
O=C(c1ccco1)N1CCN(c2nc(C3CC3)nc3sc4c(c23)CCCC4)CC1 | 0 | 0 | 0 | 9.28µM | 0
C#C[C@]1(O)CC[C@H]2[C@@H]3CCC4=CCCC[C@@H]4[C@H]3C(=C)C[C@@]21CC | - | 9.5µM | - | ? | -
COC(=O)c1ccc(N2C(=O)CC(N(C)CCc3ccc(OC)c(OC)c3)C2=O)cc1 (stereo unspecified) | 7.9µM | 0 | 0 | 0 | 0
COc1ccccc1NC(=O)C(C)Sc1nnnn1C (stereo unspecified) | 0 | 12µM | 0 | 0 | 0
CC(OC(=O)CN1C(=O)c2ccccc2C1=O)C(=O)NC1CCCCC1C (stereo unspecified) | 0 | 0 | - | 0 | 0
Cc1ccc(NC(=O)CN(C)CC(=O)Nc2sc3c(c2C(N)=O)CCC3)cc1 | 0 | ? | 0 | ? | 0
Cc1ccccc1C(=O)Nc1cccc(NC(=O)c2ccc(F)cc2)c1 | 0 | 10µM | 0 | 0 | 0
O=C(OCc1cn([C@@H]2C[C@H](c3ccc(Cl)cc3)N(C(=O)C3CCCCC3)C[C@H]2O)nn1)c1ccccc1 | 0 | - | - | - | -
C=CCOC(=O)C1=C[C@H](c2cn(C(C)=O)c3ccccc23)[C@@H](CCCO)[C@H](OCC)O1 | 0 | 12µM | 0 | ? | 0
O=C(CSCc1cnn(-c2ccccc2)c1-n1cccc1)NCc1cccs1 | 0 | 4.7µM | 0 | - | 0
SMILES | RE007 growth inh | Pf growth 96h | NS1 function inh | Pf growth 48h | SARS PLpro yeast
Cc1ccc(C)n1-c1ccc(N2CCOCC2)cc1 | 0 | ? | ? | 10.4µM | 0
Cc1cc(C)n2nc(C(=O)OCC(=O)NCc3ccc(F)cc3)nc2n1 | 0 | - | - | - | 0
O=C(O)CC1S/C(=N/N=C/C2CC=CCC2)NC1=O (stereo unspecified) | 0 | 5.86µM | 0 | 0 | 0
CC1(C)Cc2c(c(N3CCOCC3)nc3sc4c(NCCN)ncnc4c23)CO1 | 0 | - | - | - | -
CC(=O)C1=NN(c2ccccc2)C2(S1)S/C(=C\c1ccccc1)C(=O)N2c1ccccc1 (stereo unspecified) | 0 | - | 0 | 11.7µM | 0
Cc1c(CCO)c(=O)[nH]n1S(=O)(=O)c1ccc(F)cc1 | 0 | 0 | 0 | 0 | 0

Screens from PubChem BioAssay.
